Sampled rows, rich in hits. Any-hit rate of the full collection: about 7.3%.
SMN2 splice enh = qHTS Assay for Enhancers of SMN2 Splice Variant Expression. HEK293 SMN2-luciferase splicing reporter, luminescence, 30-36 h. Potency, µM (titrated, usually from 46.1 µM), usual class: activators. 210,000 tested, 2.8% active. AID 1458, 2008; further: nearly all actives have a fitted effect of over 55% in size
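HEK293 cells carry an SMN2 […]–luciferase reporter in which exon 7 inclusion puts luciferase in frame. Cells were plated 10-12 h before compound addition, then incubated 30-36 h at 37C. ONE-Glo luminescence was read; sodium butyrate at 4.5 mM final served as control.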
Rab9 prom act = qHTS Assay for Rab9 Promoter Activators; Huh7 Rab9 promoter-luciferase reporter, luminescence, 24 h; Potency, µM (doses to about 9.22 µM), usual class: activators; 320,000 tested, 2.8% active; AID 485297, 2010; further: nearly all actives have a fitted effect of over 60% in size
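Stable Rab9-luc Huh7, 1500 cells/well, 2 h settle; cmpd in DMSO, 24 h, 37 °C/5% CO2; luciferase reagent 10 min RT; luminescence.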
NPC1 prom act = qHTS Assay for NPC1 Promoter Activators. Huh7 NPC1 promoter luciferase reporter, 24 h. Potency, µM (highest dose often 9.22 µM), actives largely listed as activators. 320,000 tested, 2.4% active; further: nearly all actives have a fitted effect of over 60% in size
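In 1536-well qHTS, Huh7 cells harboring an NPC1 promoter–luciferase construct received compound for 24 h; activation was quantified by luminescence following luciferase reagent addition.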
Luc counter = Counterscreen for Luciferase (Kinase-Glo TM) Inhibition | Luciferin 4-monooxygenase (Photuris pensylvanica), Q27757 | Kinase-Glo luciferase, ATP luminescence, 8 min | Potency, µM (series often up to 38.3 µM), usual class: inhibitors | 200,000 tested, 0.28% active | AID 1379, 2008; further: nearly all actives have a fitted effect of over 60% in size
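Light output from Kinase-Glo luciferase with luciferin and 10 uM ATP in 50 mM imidazole pH 7.2, KCl, MgCl2, Tween 20, BSA; compound pin-delivered, 8-min ambient incubation, then luminescence read.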
FLuc counter = qHTS profiling assay for firefly luciferase inhibitor/activator using purifed enzyme and Km concentrations of substrates (counterscreen for miR-21 project) | Luciferin 4-monooxygenase (Photinus pyralis), P08659 | purified FLuc, Km substrates, luminescence inhibition | Potency, µM (titrated, usually from 57.5 µM), most hits filed as inhibitors | 360,000 tested, 6.9% active | AID 588342, 2011; further: nearly all actives have a fitted effect of over 55% in size
Target sequence (P08659 whole entry, looked up): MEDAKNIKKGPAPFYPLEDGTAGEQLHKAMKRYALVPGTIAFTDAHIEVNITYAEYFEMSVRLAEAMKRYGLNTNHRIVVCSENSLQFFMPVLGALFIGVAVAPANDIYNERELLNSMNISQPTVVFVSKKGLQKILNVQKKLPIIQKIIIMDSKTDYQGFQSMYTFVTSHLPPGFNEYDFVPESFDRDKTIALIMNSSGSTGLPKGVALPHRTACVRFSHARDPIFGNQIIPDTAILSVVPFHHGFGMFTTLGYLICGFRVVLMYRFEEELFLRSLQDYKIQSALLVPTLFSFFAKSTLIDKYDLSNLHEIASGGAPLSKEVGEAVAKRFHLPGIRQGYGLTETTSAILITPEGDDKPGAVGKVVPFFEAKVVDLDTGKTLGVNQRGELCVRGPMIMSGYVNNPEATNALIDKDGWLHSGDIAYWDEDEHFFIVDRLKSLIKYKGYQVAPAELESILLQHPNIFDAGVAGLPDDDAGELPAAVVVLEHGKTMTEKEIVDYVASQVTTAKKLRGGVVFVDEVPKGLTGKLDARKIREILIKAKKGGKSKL
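Biochemical qHTS of compounds, final roughly 60 µM downward over six points, against 10 nM purified firefly luciferase using Km concentrations of substrates (10 uM D-luciferin, 10 uM ATP) in Tris acetate pH 7.5 buffer; luminescence output.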
Numbers stand for hits; . = inactive; ? = inconclusive; / = not tested or not shown; [ ] = another dose, or the depositor's remark. The call rests on the fitted dose curve; in most records, active means well fitted curve in the direction sought with a large enough effect; inconclusive means small, poorly fitted or top-dose-only effect, or another doubt; inactive means no such curve, though single readings can be large; an effect the other way counts as inactive or inconclusive.

SMILES	SMN2 splice enh	Rab9 prom act	NPC1 prom act	Luc counter	FLuc counter
CC(C)(C)C(=O)Nc1ccccc1C(=O)OCC(=O)c1ccc2c(c1)OCCO2	.	.	.	.	6.7µM
CCOC(=O)c1sc2ncn(CC(=O)Nc3ccc(OC)c(Cl)c3)c(=O)c2c1C	.	/	/	/	.
COc1ccc(-c2nc3c4ccccc4ccn3c2CN2CCOCC2)cc1OC	/	.	.	/	?
O=C(Nc1ccc2c(c1)oc1ccccc12)C1CC1	?	2.5µM	4µM	.	5.4µM
N#C/C(=C(/O)c1ccco1)c1nc2ccccc2s1	.	3.2µM	2.2µM	.	8.5µM
CC(=O)c1ccc(Nc2ccc(-c3ccccc3C)nn2)cc1	11µM	1.6µM	?	.	9.5µM
COc1ccc(NC(=O)c2c(Cl)n(C)c3ccccc23)cc1	?	.	.	.	9.5µM
C/C(=N\NC(=O)c1ccc2c(c1)OCCO2)c1ccccc1	/	.	?	/	0.379µM
Cc1cccc(CNC(=O)C(=O)Nc2ccccc2C)c1	.	/	/	/	.
O=C(CN1C(=O)COc2ccc(Cl)cc21)Nc1cccc(C(=O)O)c1	.	/	/	/	.
COc1ccc(OCCC(=O)N2CCCCC2)cc1	18µM	.	.	.	?
Cc1cccc(/C=N/NC(=O)c2cc(Br)ccc2OCc2ccccc2)n1	/	.	.	/	.
COc1ccc(/C=N/NC(=O)c2nc(-c3ccccc3)n(-c3ccccc3)n2)cc1OC	.	.	.	.	17µM
CCc1ccccc1NC(=O)Cc1c(C(=O)O)[nH]c2ccc(Cl)cc12	.	/	/	/	?
CC(C)OC(=O)c1c(NC(=O)C2c3ccccc3Oc3ccccc32)sc2c1CCCC2	.	/	/	/	.
CCOC(=O)c1sc(-n2[nH]c(C)cc2=O)nc1C	.	.	.	.	15µM
Cc1ccc(Cl)cc1N1CCN(S(=O)(=O)c2cn(C)c(C)n2)CC1	/	/	/	/	.
O=C(Nc1ccc2c(c1)C(=O)N(CC1CCCO1)C2=O)c1cccc(Br)c1 (stereo not given)	.	.	.	.	10.7µM
Cc1cc(Cc2cc(C)c(N)cc2N)c(N)cc1N	.[9.22 µM]	/	/	.[7.66 µM]	/
O=C(Nc1nc(-c2ccc(Br)cc2)ns1)c1ccc(F)cc1	/	/	/	/	.
COc1ccc(C(=O)Nc2nc3ccc(S(C)(=O)=O)cc3s2)cc1OC	/	.	.	.	.
COc1cc(-c2cc(=O)c3c(O)cc(O)cc3o2)ccc1O	/	.	.	/	15µM
CCOC(=O)c1sc(N/N=C/c2ccc(N(C)C)cc2)nc1C	/	?	.	/	11µM
CN(C)S(=O)(=O)c1ccc2c(c1)c(=O)c(C(=O)N1CCN(c3cccc(Cl)c3)CC1)cn2C	.	/	/	/	.
Cc1ccc(Nc2ncc3c(n2)CC(C)(C)CC3=O)cc1	11µM	1.6µM	2.2µM	.	12µM
SMILES	SMN2 splice enh	Rab9 prom act	NPC1 prom act	Luc counter	FLuc counter
CCN(CC)c1ccc(/C=N/N=C(c2ccccc2)c2ccccc2)c(O)c1	.	.	.	.	.
COc1ccc(-c2cc(=O)oc3cc(OCc4nn[nH]n4)ccc23)cc1	.	.	.	.	?
Cn1cc(-c2nnc(-c3ccccc3)o2)c2ccccc21	2.5µM	2.2µM	2.5µM	.	0.67µM
O=C(/C=C/c1ccc2c(c1)OCCO2)c1ccccc1	/	1µM	2.8µM	/	0.48µM
O=C(Nc1ccccc1)Nc1cccn(Cc2c(F)cccc2Cl)c1=O	/	?	.	.	10.7µM
CCCCC/C=C\C/C=C\CCCCCCCC(=O)NCCCC(=O)O	.	/	/	.	/
Cc1ccc(O)c(NC2=C(Cl)C(=O)N(Cc3ccccc3)C2=O)c1	.	.	.	.	21µM
CO/N=C/CC(=O)c1cnc(-c2ccc(Cl)cc2)s1	25µM	?	?	.	?
O=C(NCCOc1ccccc1)c1ccccc1NC(=O)C1CCCO1 (stereo not given)	11µM	2.2µM	4µM	.	?
COc1ccc(C(=O)Nc2ccc(-c3cn4ccsc4n3)cc2)cc1S(=O)(=O)N1CCOCC1	.	.	.	.	.
c1ccc(Nc2cccc(Nc3ccccc3)c2)cc1	.	.	.	.	15µM
Cc1ccc(C(=O)Nc2cc3c(cc2Cl)OCCCO3)cc1	11.2µM	2µM	1.78µM	.	7.57µM
COc1ccc(/C=C/C(=O)c2ccc3c(c2)OCCO3)cc1[N+](=O)[O-]	.	.	.	.	6.7µM
O=C(O)[C@H](/C=C\c1ccccc1)c1ccccc1	.[9.22 µM]	/	/	.[7.66 µM]	/
O=C(Oc1cccnc1)c1ccc(Cl)c(Cl)c1	.	.	.	.	?
NCCSCc1ccccc1Cl	.[9.22 µM]	/	/	.[7.66 µM]	/
O=C(N/N=C\c1ccc(F)cc1)c1ccc(Cn2cc(Br)c([N+](=O)[O-])n2)o1	.	.	.	.	21µM
COc1cc(C)ccc1OCc1cc(C(=O)NCc2ccncc2)no1	/	2µM	2.8µM	/	12µM
COc1ccc(-c2nc3sc(CCNC(=O)C(=O)Nc4ccc(C)c(C)c4)c(C)n3n2)cc1	/	/	/	/	.
Cc1c(C(=O)NC2CC2)oc2ccccc12	/	.	.	/	?
Cc1cccc2sc(N)nc12	.	/	/	/	/
COc1ccc(CNC(=S)Nc2cccc(OC)c2)cc1	/	.	.	/	.
O=C(O)c1ccc(NC(=O)c2cc3ccccc3o2)cc1	6.3µM	?	?	/	2.1µM
Cc1ccsc1/C=N/NC(=O)c1sccc1C	11µM	3.2µM	2.5µM	?	5.4µM
CCSc1ncccc1-c1nc2ccccc2[nH]1	?	.	?	.	?
SMILES	SMN2 splice enh	Rab9 prom act	NPC1 prom act	Luc counter	FLuc counter
Cc1ccc(-c2nnc(SCC(=O)Nc3ccccc3F)o2)cc1	.	?	?	.	?
C#CCOc1c(Br)cc(C2C(C(=O)OC)=C(C)NC3=C2C(=O)c2ccccc23)cc1OCC (stereo not given)	.	/	/	/	.
CCCCN(C)CCCNC(=O)C1CCN(S(=O)(=O)CC)CC1	/	/	/	/	.
CCOC(=O)c1c(-c2ccccc2)nc2ccc(C)cn12	.	2.2µM	3.5µM	.	9.5µM
O=C(Nc1nc(=S)ss1)c1ccc(Cl)cc1Cl	?	?	?	.	15µM
Cc1ccc(-n2ncc3c(NC4CCCCC4)ncnc32)cc1C	/	/	/	/	0.6µM
CCCN(CCC)C(=O)Cn1c(SCc2cccc(C(F)(F)F)c2)nc2cccnc21	/	/	/	/	.
CC(C)(C)C(=O)Nc1ccc(-c2cc3cc(Cl)ccc3o2)cc1	/	0.32µM	?	/	0.19µM
COc1ccc(-n2c(C)c(C)c3c(NCCO)ncnc32)cc1	/	.	.	/	?
CN1CCC[C@@H]1c1cccnc1.O=C(O)c1ccccc1O.O=C([OH2+])c1ccccc1O.O=C([OH2+])c1ccccc1O.O=C([OH2+])c1ccccc1O.[Mn]	.[9.22 µM]	/	/	.[7.66 µM]	/
CCCCOC(=O)CSc1nnc(-c2ccccc2)o1	/	/	/	/	.
O=C(CN1C(=O)CC(c2ccccc2)=Nc2ccccc21)NCc1ccccc1	.	.	.	.	.
O=C(CCCN1C(=O)/C(=C\c2ccccc2)SC1=S)Nc1ccc(C(=O)O)cc1	/	.	.	/	17µM

Screens (PubChem)
